Test [1] in a line: qHTS assay to identify small molecule antagonists of the progesterone receptor (PR) signaling pathway - cell viability counter screen (AID 1346798). Also: series mostly up to about 92 µM; nearly all actives have a fitted effect of over 50% in size. The gist of the method:
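CellTiter-Glo luminescence; PR-UAS-bla HEK293T, 3,000 cells/well; compound + R5020, 16 hr, 37C/5% CO2; 30 min RT before read.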
On the technique in general: qHTS replaces the single test concentration by a dilution series.

Test [2] in a line: qHTS assay to identify small molecule agonists of the progesterone receptor (PR) signaling pathway - cell viability counter screen (AID 1346799; calls by dose curve; also: nearly all actives have a fitted effect of over 45% in size; also: potency is read from the fitted curve at half-maximal effect). The gist of the method: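 In parallel with the beta-lactamase readout, cytotoxicity toward PR-UAS-bla HEK293T cells was measured by CellTiter-Glo luminescence following 16 hr compound incubation in 2% charcoal-stripped FBS medium.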

The nature of test [3]: qHTS assay to identify small molecule antagonists of the TGF-beta/Smad signaling pathway - cell viability counter screen (AID 1346824). Also: nearly all actives have a fitted effect of over 50% in size. An outline of the steps:
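SBE-bla HEK 293T cells, incubated overnight, then compound plus 0.25 ng/mL TGF-beta1 (stock added) for 5 hr at 37 C. Viability was read in the same wells by CellTiter-Glo luminescence after 30 min at room temperature.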

Test [4] in a line: qHTS assay to identify small molecule agonists of the TGF-beta/Smad signaling pathway - cell viability counter screen (AID 1346829). Also: top concentration of the series differs between compounds; nearly all actives have a fitted effect of over 45% in size. The gist of the method: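 Same-well cytotoxicity: CellTiter-Glo added after the 2 hr room-temperature beta-lactamase substrate step, luminescence measured 30 min later; cells had 5 hr of compound at 37 C.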
Test [5] is described as follows: qHTS assay to identify small molecule agonists of the TGF-beta/Smad signaling pathway (AID 1346859; active = well fitted activation curve with a large enough effect in the signal ratio in the repeat runs, not every such curve was filed as active; the % refers to the signal ratio; also: series mostly up to about 77 µM). An outline of the steps: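 After overnight seeding, SBE-bla HEK 293T cells are dosed with compounds in DMSO and kept 5 hr at 37 C, 5% CO2. LiveBLAzer-type FRET substrate is then applied for 2 hr at room temperature.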
For test [6], the target named is Thyrotropin-releasing hormone receptor (Homo sapiens) (UniProt P34981). The test is described as follows: qHTS assay to identify small molecule antagonists of the thyrotropin-releasing hormone receptor (TRHR) signaling pathway (AID 1346877; active = well fitted inhibition curve with a large enough effect in the repeat runs, not every such curve was filed as active; also: series mostly up to about 51 µM). An outline of the steps:
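Screening used HEK293 cells engineered with TRHR, with a brief 5 min room-temperature compound exposure preceding addition of TRH to 1 nM. The read-out was kinetic calcium-dye fluorescence, concentration-response from 15 doses in triplicate.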

The target is the same in test [7]. The test is described as follows: qHTS assay to identify small molecule agonists of the thyrotropin-releasing hormone receptor (TRHR) signaling pathway (AID 1346891; calls by dose curve;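 also: HEK293 cells expressing TRHR with calcium dye readout; series mostly up to about 58 µM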). The gist of the method:
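Compounds were tested as agonists at 15 concentrations, in triplicate, on TRHR-Hek293 cells; calcium-sensitive dye fluorescence was recorded for 3 min following addition.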

Test [8] is described as follows: Human pregnane X receptor (PXR) small molecule agonists, qHTS cell viability counter screen (AID 1346977). Also: nearly all actives have a fitted effect of over 50% in size. Also: potency is read from the fitted curve at half-maximal effect. An outline of the steps: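 Viability counter screen: CellTiter-Fluor signal in PXR-Luc HepG2 cells, 24hr compound exposure, 37C, 5% CO2.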
Test [9] in a line: Caspase-3/7 induction in HepG2 cells by small molecules, qHTS assay (AID 1346978). Also: nearly all actives have a fitted effect of over 15% in size. The gist of the method: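 Wild-type HepG2 cells, 2,000/well, settled 5 hr at 37 C and 5% CO2, then compound-treated for 17 hr; caspase-3/7 activity read by luminescent Caspase-Glo 3/7 after 30 min at room temperature.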
The nature of test [10]: Caspase-3/7 induction in CHO-K1 cells by small molecules, qHTS cell viability counter screen (AID 1346979). Also: nearly all actives have a fitted effect of over 35% in size. Also: potency is read from the fitted curve at half-maximal effect. The gist of the method:
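Viability readout by fluorescence (CellTiter-Fluor) on wild-type CHO-K1 cells exposed for 16hr at 37C and 5% CO2 to compounds delivered in DMSO; reagent incubated 1hr before reading.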

Results filed as inconclusive are left out. More than one record can exist for a structure, and the calls need not agree. Activity calls are given as the source filed them. Unless noted, calls follow the shape of the dose curve; as a rule, active = well fitted curve in the direction sought with a large enough effect in the repeat runs; inconclusive = weak or mixed curves; inactive = no such curve, though single readings can be large; an effect the other way counts as inactive or inconclusive.

Sequence of Thyrotropin-releasing hormone receptor (Homo sapiens) (P34981 whole entry, looked up): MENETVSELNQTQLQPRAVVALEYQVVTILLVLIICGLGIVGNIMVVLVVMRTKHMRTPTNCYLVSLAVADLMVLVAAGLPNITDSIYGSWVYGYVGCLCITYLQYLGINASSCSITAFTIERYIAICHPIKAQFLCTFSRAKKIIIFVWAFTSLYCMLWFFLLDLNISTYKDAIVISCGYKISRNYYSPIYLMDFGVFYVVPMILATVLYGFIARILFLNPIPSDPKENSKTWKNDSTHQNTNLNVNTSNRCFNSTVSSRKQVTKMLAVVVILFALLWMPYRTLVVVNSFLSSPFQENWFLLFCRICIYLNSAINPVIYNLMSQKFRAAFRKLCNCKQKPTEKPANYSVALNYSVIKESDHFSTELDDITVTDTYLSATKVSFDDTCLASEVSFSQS

Take `c1ccc(OP(Oc2ccccc2)Oc2ccccc2)cc1`: the Potency result in [1], in test [2], in test [3], in test [5], in test [7] and in test [8] was “inactive” in each case. In test [10], the Potency entry was “inactive”. For the same compound, the outcome in test [4], in test [6] and in test [9] was inactive.
Consider `OC(O)C(Cl)(Cl)Cl`, for which the Potency entry in [1], in [2], in [3], in [5], in [7] and in test [8] was “inactive” each time. Also, the Potency entry in test [10] is “inactive”. Besides, the outcome in test [4], in test [6] and in test [9] was inactive.
On to `ClCc1cccnc1`, for which the Potency result in test [1], in test [2], in test [3], in test [5], in test [7] and in test [8] was “inactive” in each case. In addition, the Potency result in test [10] is “inactive”. Also, the compound was classed as inactive in test [4], in test [6] and in test [9].
On to `Cn1cc(-c2ccccc2)c(=O)c(-c2cccc(C(F)(F)F)c2)c1`, for which the Potency result in [1], in [2], in test [3], in [5], in test [7] and in test [8] was “inactive” throughout. The call in [4], in [6] and in test [9] was inactive.
With `CC(C)OC(=O)Nc1ccccc1`, the Potency result in [1], in test [2], in test [3], in test [5], in [7] and in [8] was “inactive” in each case. Besides, the Potency result in [10] is “inactive”. In addition, the call in test [4], in test [6] and in test [9] was inactive.
Turning to `CCOP(=S)(OCC)Oc1cnc2ccccc2n1`, the Potency result in [1], in [2], in [3], in test [5], in [7] and in [8] was “inactive” in each case. For the same compound, the Potency entry in test [10] is “inactive”. For the same compound, the compound was classed as inactive in [4] and in [6].
Take `C#CC(C)(C)NC(=O)c1cc(Cl)cc(Cl)c1`: the Potency result in test [1], in test [2], in test [3], in test [5], in [7] and in test [8] was “inactive” in each case. The Potency entry in test [10] was “inactive”. Further, the compound was classed as inactive in test [4], in test [6] and in test [9].
Turning to `CCOP(OCC)OCC`, the Potency result in test [1], in test [2], in test [3], in [5], in [7] and in test [8] was “inactive” each time. The Potency entry in [10] was “inactive”. Also, the result in [4], in test [6] and in test [9] was inactive.
Take `[N-]=[N+]=[N-]`: the Potency entry in test [1], in test [2], in test [3], in [5], in test [7] and in test [8] was “inactive” in each case. Besides, the Potency result in test [10] is “inactive”. The compound was classed as inactive in test [4], in test [6] and in test [9].
Consider `c1ccc(-c2ccccc2)cc1`, for which the Potency result in test [1], in test [2], in [3], in test [5], in test [7] and in test [8] was “inactive” in each case. The Potency result in test [10] was “inactive”. For the same compound, the call in test [4] and in test [6] was inactive.
Turning to `CCCCCCCCCl`, the Potency result in test [1], in test [2], in test [3], in [5], in test [7] and in test [8] was “inactive” in each case. Further, in test [10], the Potency entry is “inactive”. In addition, the compound was classed as inactive in test [4] and in test [6].
Turning to `CN(C)CCO`, the Potency result in [1], in [2], in test [3], in test [5], in test [7] and in test [8] was “inactive” each time. The Potency result in test [10] was “inactive”. In addition, the call in test [4], in test [6] and in [9] was inactive.
Regarding `COC(=O)c1ccccc1C(=O)OC`, the Potency entry in test [1], in test [2], in [3], in test [5], in test [8] and in test [10] was “inactive” throughout. The outcome in test [4] and in [9] was inactive.
For `NCCc1ccc(O)cc1`, the Potency entry in [1], in test [3], in test [5], in test [7], in test [8] and in test [10] was “inactive” each time. In addition, in test [2], the Potency was 21.5 µM (active) and inactive. Further, the call in test [4] and in test [6] was inactive.
With `CC(C)=C[C@@H]1[C@@H](C(=O)OCc2coc(Cc3ccccc3)c2)C1(C)C`, the Potency result in test [1], in test [2], in [3], in [5], in test [8] and in test [10] was “inactive” in each case. The call in test [4] and in [9] was inactive.
Regarding `CCCCCOC(=O)c1ccccc1C(=O)OCCCCC`, the Potency entry in [1], in [2], in test [5], in test [7], in [8] and in [10] was “inactive” each time. Further, the compound was classed as inactive in [4], in test [6] and in [9].
On to `COc1ccc2c3c1O[C@H]1[C@@H](O)C=C[C@H]4[C@@H](C2)N(C)CC[C@@]341`, for which the Potency entry in [1], in test [2], in [3] and in [5] was “inactive” each time. In addition, in test [4], the call was inactive. For the same compound, the Potency was 67.5 µM (active) and inactive in test [8]; 60.1 µM (active) and inactive in [10].
For the compound `CCC12COCN1COC2`, the Potency entry in [1], in test [2], in test [3], in [5], in test [8] and in [10] was “inactive” in each case. In addition, the call in [4] was inactive.
Consider `CCN(CC)c1ccccc1`, for which the Potency entry in [1], in test [2], in test [5], in test [7], in [8] and in test [10] was “inactive” in each case. For the same compound, the compound was called inactive in [4], in [6] and in test [9].
With `CC(C)(C)OOC(=O)c1ccccc1`, the Potency entry in test [1], in test [2], in test [3], in [5], in test [8] and in test [10] was “inactive” each time. In addition, the compound was called inactive in test [4].
In the case of `c1ccc2c(c1)Oc1ccccc1O2`, the Potency entry in [1], in test [2], in [3], in [5], in test [8] and in test [10] was “inactive” in each case. Moreover, the compound was called inactive in [4] and in [9].
In the case of `CC(C)OC(=O)Nc1cccc(Cl)c1`, the Potency entry in test [1], in [2], in [5], in [7], in test [8] and in test [10] was “inactive” throughout. Further, the outcome in test [4], in test [6] and in test [9] was inactive.
With `CC(C)(Cl)Cl`, the Potency result in [1], in [2], in test [5], in test [7], in [8] and in [10] was “inactive” in each case. The compound was classed as inactive in test [4], in test [6] and in test [9].
`COCCl`: the Potency result in test [1], in [2], in test [3] and in test [5] was “inactive” in each case. The compound was classed as inactive in test [4] and in test [9]. For the same compound, the Potency in [8] was 39.8 µM (active) and inactive; in [10], 20.1 µM (active) and inactive.
On to `C1CC2OC2CC1C1CO1` (centres undefined), for which the Potency entry in test [1], in test [2], in [3], in test [5], in [8] and in test [10] was “inactive” throughout. Further, in [4], the result was inactive.
With `Nc1c(Cl)c(Cl)nc(C(=O)O)c1Cl`, the Potency result in test [1], in test [2], in test [3], in test [7], in test [8] and in test [10] was “inactive” throughout. The result in test [4], in [6] and in test [9] was inactive.
For `Nc1ccccc1C(=O)O`, the Potency entry in test [1], in test [2], in [3], in test [5], in test [7] and in test [8] was “inactive” throughout. Moreover, the Potency entry in test [10] is “inactive”. Further, the call in [4] and in test [6] was inactive.

The values are drawn from PubChem BioAssay (Tox21).
